# Laboratory results from PubChem BioAssay (Tox21).
# Inconclusive results are not listed. Entries that show only a call come without a potency. The source made the active and inactive calls. Calls follow the shape of the dose curve; as a rule, active = well fitted activation curve with a large enough effect in the repeat runs; inconclusive = weak or mixed curves, or effect the other way; inactive = no such curve, though single readings can be large or run the other way.
# Assay: qHTS assay to identify small molecule agonists of the estrogen related receptor signaling pathway with the pleiotropic PPARgamma coactivator (PGC) from Tox21 10K library (AID 1224842); also: nearly all actives have a fitted effect of over 15% in size
# Details: PGC/ERR reporter cell line, luciferase ONE-Glo, 18 h; series mostly up to 92.4 µM
# Excerpt: National Center for Advancing Translational Sciences [NCATS] NIH Chemical Genomics Center [NCGC] U.S. Environmental Protection Agency [EPA] National Institutes of Environmental Health Sciences [NIEHS] National Toxicology Program [NTP] Assay overview: Estrogen related receptors (ERRs), the first orphan nuclear receptors discovered, play an important role in the control of cellular energy metabolism. ERRs are required for high-energy production in response to the environmental challenges. The pleiotropic PPARgamma coactivator (PGC) is a major partner of ERR and a key regulator in energy homeostasis. Together they have been implicated in the etiology of metabolic disorders such as Type 2 diabetes and metabolic syndrome. ERR-alpha was also identified as an adverse marker for breast cancer progression; ERR-alpha-positive tumors have a poor prognosis. To screen and to identify environmental compounds that perturb the PGC/ERR signaling pathways could provide valuable information for potential therapeutic or preventive measures in the treatment of metabolic disease. For identifying PGC/ERR agonists, PGC/ERR cell line (provided by NTP) has been used to screen Tox21 10K library.
# Assay Protocol Summary: The PGC/ERR cells were dispensed at 2,000 cells/5 ul/well in 1536-well white plates using a Multidrop dispenser. After the assay plates were incubated at a 37 C/5% CO2 incubator for 6 hours, 23 nL of compounds dissolved in DMSO, positive and negative controls or DMSO only was transferred to the assay plate by a pin tool. The plates were incubated at 37 C for 18 hours. 4 ul/well of One-Glo reagent was added into the assay plates using a Flying Reagent Dispenser. After 30-minute incubation at room temperature, the luminescence intensity in the plates was measured using a ViewLux plate reader.
# Potency is read from the fitted curve at half-maximal effect.
row,SMILES,Potency
1,CCCCC(CC)CN1C(=O)C2C3C=CC(C3)C2C1=O (stereo not given),inactive
2,COc1ccc(C(=O)c2ccc(OC)cc2O)c(O)c1,4.89 µM (active)
3,C=C1C(=C/C=C2\CCC[C@]3(C)[C@@H]([C@H](C)/C=C/[C@@H](O)C4CC4)CC[C@@H]23)C[C@@H](O)C[C@@H]1O,inactive
4,C#Cc1cccc(Nc2ncnc3cc(OCCOC)c(OCCOC)cc23)c1,inactive
5,COc1cc2nc(N(C)CCCNC(=O)C3CCCO3)nc(N)c2cc1OC (stereo not given),inactive
6,OCc1cc(C(O)CNCCCCCCOCCCCc2ccccc2)ccc1O (stereo not given),inactive
7,CCn1cc(C(=O)O)c(=O)c2cnc(N3CCNCC3)nc21,inactive
8,COC(=O)C1=C(C)NC(COC(N)=O)=C(C(=O)OC(C)C)C1c1cccc(Cl)c1Cl (stereo not given),inactive
9,CCc1c(C(=O)NN2CCCCC2)nn(-c2ccc(Cl)cc2Cl)c1-c1ccc(Br)cc1,inactive
10,CCOC(=O)Cc1cccc2ccccc12,inactive
11,CCc1cc(C2=C(C(=O)O)N(c3ccccc3C(F)(F)F)S(=O)(=O)c3ccccc32)cc2c1OCO2,inactive
12,O=C(O)c1nc(Cl)c(Cl)c(Cl)c1Cl,inactive
13,CCCn1cnc2c1c(=O)n(CCCCC(C)=O)c(=O)n2C,inactive
14,Nc1ccc(N)c2c1C(=O)c1ccccc1C2=O,inactive
15,OC(C#CCN1CCCC1)(c1ccccc1)c1ccccc1,inactive
16,O=C(Nc1ccc(S(=O)(=O)N2CCOCC2)cc1)c1cc(Cl)ccc1NS(=O)(=O)c1ccc(Cl)s1,inactive
17,O=S(=O)(Oc1ccc(Cl)cc1)c1ccccc1,inactive
18,CC(=O)[O][Al][O]C(C)=O,inactive
19,C1CCCNCCC1,inactive
20,CCCCOC(=O)CCCCCCCC(=O)OCCCC,inactive

row,SMILES,Potency
1,CCN(CC)c1ccc2c(-c3ccccc3C(=O)O)c3ccc(=[N+](CC)CC)cc-3oc2c1,inactive
2,CCCCCCCC#N,inactive
3,NCCCN1CCOCC1,inactive
4,CCC(Cl)CCC(Cl)C(Cl)CC(Cl)C(Cl)C(Cl)CCl (stereo not given),inactive
5,CN1CCC(=C2c3ccccc3Sc3ccccc32)CC1,inactive
6,Cn1c(=O)cc(Oc2ccc(F)cc2F)c2cnc(NCC(C)(C)O)nc21,inactive
7,CC(COCCO)OCCO (stereo not given),inactive
8,C=C(C)C(=O)OCC,inactive
9,C[Si](C)(CCCN)O[Si](C)(C)CCCN,inactive
10,CN1Cc2cc(C(=O)N3CCC(C4CCNCC4)CC3)ccc2NC(CC(=O)O)C1=O (stereo not given),inactive
11,CC(C)C[C@H]1C(=O)N2CCC[C@H]2[C@]2(O)O[C@](NC(=O)[C@@H]3C=C4c5cccc6[nH]c(Br)c(c56)C[C@H]4N(C)C3)(C(C)C)C(=O)N12,inactive
12,C[N+]1(CC2COC(c3ccccc3)(C3CCCCC3)O2)CCCCC1 (stereo not given),inactive
13,Nc1ccccc1S(=O)(=O)c1ccccc1,inactive
14,CC(C)CC(=O)C1C(=O)c2ccccc2C1=O,inactive
15,Cc1c(N)cccc1[N+](=O)[O-],inactive
16,CN1C[C@H]2c3ccccc3Oc3ccc(Cl)cc3[C@@H]2C1,inactive
17,CCCOC(C(=O)OC1CCN(C)CC1)(c1ccccc1)c1ccccc1,inactive
18,CCCCCCCCCCCCCCCCOS(=O)(=O)O,inactive
19,COc1cc(C(=O)OCCCN2CCCN(CCCOC(=O)c3cc(OC)c(OC)c(OC)c3)CC2)cc(OC)c1OC,inactive
20,NC(=O)C(c1ccccc1)(c1ccccc1)[C@@H]1CCN(CCc2ccc3c(c2)CCO3)C1,inactive
